# Measurements from PubChem BioAssay (NCI).
# Values joined by “and” are separate entries in the source; they are usually repeats but may differ in a detail not shown here. Equal entries are not always repeated. This is part of a sample that, as a whole, favours compounds with a hit. Of some 79,000 tested, about 15% had one in any assay. Values without a mark were called inactive. Active and inactive are the calls of the source. Rule as the data show it: active = growth inhibition above about 70%; inactive = the rest.
# Experiment: NCI Yeast Anticancer Drug Screen. Data for the sgs1 mgt1 strain (AID 161);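 also: 0% = growth of cultures given vehicle only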
# Details: S. cerevisiae sgs1 mgt1 strain, at 5.0 µM (retest, dose inferred, filed as 0.5), hits give high values
# Protocol: Growth inhibition of yeast strains with defined genetic alterations is measured as a screen for potential anti-cancer activity. Selected strains with alterations in DNA damage repair or cell cycle control were exposed to compounds and growth inhibition was measured relative to vehicle treated controls. The strain used in this assay is sgs1 mgt1
row,SMILES,growth inhibition
1,CC12CCC3C(CC=C4CC(SC(=N)N)CCC43C)C1CCC2=O (configuration not stated),21%
2,CC(C)CCC(=O)OC1CCC2(C)C(=CCC3C2CCC2(C)C(O)CCC32)C1 (configuration not stated),5%
3,C=NCC#N,4%
4,COc1ccc(P2(=S)Oc3ccc(C(c4ccccc4)(c4ccccc4)c4ccccc4)cc3O2)cc1 (configuration not stated),34%
5,O=P(c1ccccc1)(c1ccccc1)c1ccccc1.[Cl][Sn]([c]1ccccc1)([c]1ccccc1)[c]1ccccc1,99% (active)
6,C[C@]12CCC(O)CC1=CC[C@@H]1[C@@H]2CC[C@]2(C)C(=O)[C@H](n3ccnc3)C[C@@H]12 (some centres not stated),18%
7,CC12OOC(c3ccccc31)c1c2ccc2ccccc12 (configuration not stated),92% (active)
8,Cc1ccc2c(C)c3ccc4ccccc4c3c[n+]2c1,87% (active)
9,CCc1c[c]([Hg][Cl])c(CC)c(CC)c1CC,40%
10,COC1OCCC[CH]1[Hg][Cl] (configuration not stated),99% (active)

# Same assay, conditions: S. cerevisiae sgs1 mgt1 strain, at 50.0 µM (retest, dose inferred, filed as 5.0), hits give high values
row,SMILES,growth inhibition
1,CC12CCC3C(CC=C4CC(SC(=N)N)CCC43C)C1CCC2=O (configuration not stated),72% (active)
2,CC(C)CCC(=O)OC1CCC2(C)C(=CCC3C2CCC2(C)C(O)CCC32)C1 (configuration not stated),27%
3,C=NCC#N,8%
4,COc1ccc(P2(=S)Oc3ccc(C(c4ccccc4)(c4ccccc4)c4ccccc4)cc3O2)cc1 (configuration not stated),96% (active)
5,O=P(c1ccccc1)(c1ccccc1)c1ccccc1.[Cl][Sn]([c]1ccccc1)([c]1ccccc1)[c]1ccccc1,99% (active)
6,C[C@]12CCC(O)CC1=CC[C@@H]1[C@@H]2CC[C@]2(C)C(=O)[C@H](n3ccnc3)C[C@@H]12 (some centres not stated),62%
7,CC12OOC(c3ccccc31)c1c2ccc2ccccc12 (configuration not stated),99% (active)
8,Cc1ccc2c(C)c3ccc4ccccc4c3c[n+]2c1,95% (active)
9,CCc1c[c]([Hg][Cl])c(CC)c(CC)c1CC,100% (active)
10,COC1OCCC[CH]1[Hg][Cl] (configuration not stated),99% (active)

# Same assay, conditions: S. cerevisiae sgs1 mgt1 strain, at 50.0 µM, hits give high values
row,SMILES,growth inhibition
1,[CH3][Sb]1([Cl])[CH2]CC[CH2]1,-5.6%
2,Cc1cc(C)n(-c2nc3ccccc3c(=O)n2-c2ccccc2)n1,-14.5%
3,CC[C@H]1CN2CCc3c([nH]c4ccccc34)[C@@H]2C[C@@H]1/C(=C\OC)C(=O)OC,18.6%
4,C(#Cc1ccccc1)c1ccccc1,20.3%
5,CC12CCC3C(CC=C4CC(SC(=N)N)CCC43C)C1CCC2=O (configuration not stated),75.5% (active)
6,CC(C)CCC(=O)OC1CCC2(C)C(=CCC3C2CCC2(C)C(O)CCC32)C1 (configuration not stated),36.4%
7,C=NCC#N,25%
8,CC(C)CCC(=O)O[C@H]1CC[C@@]2(C)C(=CC[C@@H]3[C@@H]2CC[C@]2(C)C(=O)CC[C@@H]32)C1,11.4%
9,COc1ccc(P2(=S)Oc3ccc(C(c4ccccc4)(c4ccccc4)c4ccccc4)cc3O2)cc1 (configuration not stated),54.7%
10,O=P(c1ccccc1)(c1ccccc1)c1ccccc1.[Cl][Sn]([c]1ccccc1)([c]1ccccc1)[c]1ccccc1,99.7% (active)
11,CC(=O)OC1CC(OC2C(O)CC(OC3C(O)CC(OC4CCC5(C)C(CCC6C5CCC5(C)C(C7=CC(=O)OC7)C(O)CC65O)C4)OC3C)OC2C)OC(C)C1OC1OC(CO)C(O)C(O)C1O (configuration not stated),-12.8%
12,C[C@]12CCC(O)CC1=CC[C@@H]1[C@@H]2CC[C@]2(C)C(=O)[C@H](n3ccnc3)C[C@@H]12 (some centres not stated),52.2%
13,CC12OOC(c3ccccc31)c1c2ccc2ccccc12 (configuration not stated),90% (active)
14,Cc1[nH]c2cc([N+](=O)[O-])ccc2c1[N+](=O)[O-],26% and 38.3%
15,N#CS.N=C=S.N=C=S.[Cu+2].[NH2-].[NH2-].[NH2-].[NH2-].c1ccc2ncccc2c1,-24.2%
16,Cc1ccc(CI)cc1,-22.9%
17,CC(=O)CC(C)=O.[Cl][Sb]1([Cl])[CH2]CC[CH2]1,-17.1%
18,Cc1ccc2c(C)c3ccc4ccccc4c3c[n+]2c1,85.2% (active)
19,CCc1c[c]([Hg][Cl])c(CC)c(CC)c1CC,99.7% (active)
20,CC(OC(N)=O)C(F)(F)C(F)F (configuration not stated),1.35%
21,ClC1=C(Cl)C2(Cl)C3C(C4(Cl)C(Cl)=C(Cl)C3(Cl)C4(Cl)Cl)C2(Cl)C1(Cl)Cl (configuration not stated),9%
22,COC1OCCC[CH]1[Hg][Cl] (configuration not stated),99.5% (active)
